Measured values as given in PubChem BioAssay AID1159580 (chemical genetic matrix, 2015).
“And” between values parts separate entries of the source, which are not always exact repeats. Identical values can stand only once. Screen size: about 5,500 compounds; about 2,000 (36%) were called active. About 18% were inconclusive and are not listed. Rule as the data show it: active = normalized growth mostly below about 0.91 (no sharp cut-off); inconclusive = no clear call, values can overlap the other calls; inactive = mostly above about 0.92. This is one part of the list.

Test: chemical genetic growth profiling, strain panel (AID 1159580);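 also: tested at 20 µM; growth read once vehicle control cultures reached saturation at 30 °C; 1 = growth at the plate median or of vehicle wells; lower values mean less growth of the strain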
Details: S. cerevisiae deletion strains, growth OD

Measured: normalized growth

CSc1nc(NC(C)C)nc(NC(C)C)n1
inactive: locus YAL013W, strain DEP1, hits give low values 1.01 | locus YAL021C, strain ccr4, hits give low values 0.969 | locus YAL026C, strain drs2, hits give low values 0.969 | locus YAL030W, strain snc1, hits give low values 0.98 | locus YBL061C, strain skt5, hits give low values 0.968 | locus YBR009C, strain hhf1, hits give low values 0.979 | locus YBR021W, strain FUR4, hits give low values 1.04 | locus YBR023C, strain chs3, hits give low values 0.957 | locus YBR171W, strain sec66, hits give low values 0.954 | locus YBR229C, strain ROT2, hits give low values 0.999 | locus YBR231C, strain swc5, hits give low values 0.961 | locus YBR279W, strain paf1, hits give low values 0.972 | locus YCL011C, strain gbp2, hits give low values 0.966 | locus YCL016C, strain dcc1, hits give low values 0.967 | locus YCL029C, strain bik1, hits give low values 1.01 | locus YCL061C, strain MRC1, hits give low values 0.979 | locus YCL069W, strain vba3, hits give low values 0.975 | locus YCR088W, strain abp1, hits give low values 0.986 | locus YDL005C, strain med2, hits give low values 0.981 | locus YDL035C, strain GPR1, hits give low values 1.02 | locus YDL040C, strain nat1, hits give low values 0.962 | locus YDL074C, strain BRE1, hits give low values 1.01 | locus YDL101C, strain DUN1, hits give low values 1.02 | locus YDL134C, strain PPH21, hits give low values 1 | locus YDL185W, strain tfp1, hits give low values 1.03 | locus YDL192W, strain arf1, hits give low values 1.01 | locus YDR001C, strain nth1, hits give low values 0.979 | locus YDR069C, strain doa4, hits give low values 0.977 | locus YDR101C, strain arx1, hits give low values 1.01 | locus YDR137W, strain rgp1, hits give low values 0.848 | locus YDR150W, strain NUM1, hits give low values 0.994 | locus YDR159W, strain sac3, hits give low values 0.967 | locus YDR162C, strain NBP2, hits give low values 1.02 | locus YDR195W, strain ref2 0.998 | locus YDR297W, strain sur2, hits give low values 0.975 | locus YDR318W, strain mcm21, hits give low values 1.03 | locus YDR334W, strain swr1, hits give low values 0.968 | locus YDR335W, strain msn5, hits give low values 0.969 | locus YDR388W, hits give low values 1.01 | locus YDR392W, strain spt3, hits give low values 0.958 | locus YDR502C, strain sam2, hits give low values 1.01 | locus YEL003W, strain gim4, hits give low values 0.972 | locus YEL037C, strain rad23, hits give low values 0.975 | locus YEL061C, strain CIN8 (second series), hits give low values 0.961 | locus YEL061C, strain CIN8, hits give low values 1 | locus YER015W, strain faa2, hits give low values 0.973 | locus YER016W, strain bim1, hits give low values 0.966 | locus YER110C, hits give low values 1 | locus YER111C, strain swi4, hits give low values 0.977 | locus YER155C, strain BEM2 (second series), hits give low values 0.952 | locus YER155C, strain BEM2, hits give low values 1.01 | locus YER167W, strain BCK2, hits give low values 0.995 | locus YFR010W, strain ubp6, hits give low values 0.978 | locus YGL078C, strain dbp3, hits give low values 1.01 | locus YGL086W, strain mad1, hits give low values 1.01 | locus YGL167C, strain pmr1, hits give low values 0.958 | locus YGL173C, strain kem1, hits give low values 0.964 | locus YGL227W, strain vid30, hits give low values 0.956 | locus YGL240W, strain doc1, hits give low values 0.95 | locus YGL248W, strain PDE1, hits give low values 1.01 | locus YGL253W, strain hxk2, hits give low values 0.973 | locus YGR078C, strain PAC10, hits give low values 1.01 | locus YGR135W, strain pre9, hits give low values 1.01 | locus YGR229C, strain SMI1, hits give low values 1.02 | locus YGR252W, strain gcn5, hits give low values 1.14 | locus YHR013C, strain ard1, hits give low values 0.944 | locus YHR027C, strain rpn1, hits give low values 0.972 | locus YHR030C, strain SLT2, hits give low values 1.02 and 1.03 | locus YHR079C, strain IRE1 (second series), hits give low values 1.01 | locus YHR079C, strain IRE1, hits give low values 1.03 | locus YHR094C, strain hxt1, hits give low values 1 | locus YHR129C, strain ARP1, hits give low values 1.01 | locus YHR142W, strain chs7, hits give low values 0.95 | locus YHR200W, strain rpn10, hits give low values 1.01 | locus YIL066C, strain RNR3, hits give low values 1.03 | locus YIL073C, strain SPO22, hits give low values 1.02 | locus YIL125W, strain kgd1, hits give low values 1.01 | locus YIR030C, strain dcg1, hits give low values 1.02 | locus YJL092W, strain hpr5, hits give low values 0.981 | locus YJL095W, strain BCK1 (second series), hits give low values 0.968 | locus YJL095W, strain BCK1, hits give low values 0.988 and 0.974 | locus YJL115W, strain asf1, hits give low values 0.978 | locus YJL129C, strain trk1, hits give low values 0.962 | locus YJL134W, strain LCB3, hits give low values 1.02 | locus YJL154C, strain vps35, hits give low values 0.977 | locus YJL164C, strain tpk1, hits give low values 0.969 | locus YJL166W, strain qcr8, hits give low values 0.978 | locus YJL168C, strain set2, hits give low values 1 | locus YJL187C, strain SWE1 (second series), hits give low values 1.01 | locus YJL187C, strain SWE1, hits give low values 0.973 | locus YJR043C, strain POL32, hits give low values 1.02 | locus YJR066W, strain TOR1, hits give low values 0.968
